In PubChem BioAssay:
Records with an inconclusive call do not appear. The source made the active and inactive calls.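 The calls were made as follows, unless noted: active = normalized viability below 100% at a tested concentration; inactive = the rest.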

Experiments:
[1] = drug combination growth inhibition, ovarian cancer – cell-based, oncology-focused library, rucaparib conditional, profiling panel (AID 1508598); details: patient-derived ovarian cancer cells, CellTiter-Glo viability, 144 h, stronger effect = lower value
[2] = viability loss in pontine glioma line – cell-based, SU-DIPG-XVII, MIPE5.0, CellTiter-Glo, qHTS, dose response (AID 1347060; cut-off not given, nearly all actives have AC50 up to about 26 µM;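 as to AC50: cells exposed to compound for 48 hours before viability readout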); details: CellTiter-Glo ATP luminescence
[3] = viability loss in pontine glioma line – cell-based, SU-DIPG-XIII, MIPE4.0, CellTiter-Glo, qHTS, dose response (AID 1347061; cut-off not given, nearly all actives have AC50 up to about 37 µM;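 also: cells exposed to compound for 48 hours before readout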); details: CellTiter-Glo ATP luminescence
[4] = viability loss in pontine glioma line – cell-based, JHH-DIPG-1, MIPE4.0, CellTiter-Glo, qHTS, dose response (AID 1347062; cut-off not given, nearly all actives have AC50 up to about 27 µM;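 as to AC50: cells exposed to compound for two days before readout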); details: JHH-DIPG-1 viability, CellTiter-Glo ATP luminescence
[5] = viability loss in pontine glioma line – cell-based, SU-DIPG-IV, MIPE4.0, CellTiter-Glo, qHTS, dose response (AID 1347063; cut-off not given, nearly all actives have AC50 up to about 30 µM;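 also: compound exposure lasted 48 hours before the viability readout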); details: CellTiter-Glo ATP luminescence
[6] = viability loss in pontine glioma line – cell-based, SU-DIPG-XIII, MIPE5.0, CellTiter-Glo, qHTS, dose response (AID 1347064; cut-off not given, nearly all actives have AC50 up to about 23 µM;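 as to AC50: cells exposed to compound for 48 hours before the viability read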); details: CellTiter-Glo ATP luminescence
[7] = viability loss in pontine glioma line – cell-based, SU-DIPG-XXV, MIPE5.0, CellTiter-Glo, qHTS, dose response (AID 1347065; cut-off not given, nearly all actives have AC50 up to about 26 µM;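 also: cells exposed to compound for 48 hours before ATP readout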); details: CellTiter-Glo ATP luminescence
[8] = growth inhibition of DIPG cells – cell-based, MIPE4.0 library, CellTiter-Glo luminescence, qHTS (AID 1347066; cut-off not given, nearly all actives have AC50 up to about 30 µM;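 also: cells exposed to compound for 48 hours before readout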); details: SU-DIPG-VI viability, CellTiter-Glo ATP luminescence
[9] = JHH-DIPG-1 glioma cell viability, MIPE5.0 library, CellTiter-Glo luminescence, qHTS (AID 1347067; cut-off not given, nearly all actives have AC50 up to about 26 µM;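 also: cells exposed to compound for 48 hours before readout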); details: JHH-DIPG-1 glioma viability, CellTiter-Glo ATP luminescence
[10] = growth inhibition of DIPG cells – cell-based, MIPE5.0 library, qHTS (AID 1347068; cut-off not given, nearly all actives have IC50 up to about 30 µM;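 as to IC50: cells exposed to compound for 48 hours before viability readout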); details: SU-DIPG-XXV viability
[11] = viability loss with induced miR-34 in A549 – imaging, A549 dox-inducible miR-34, nuclei and caspase counts, primary screen (AID 1347080;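 active = compounds whose cell count with miR-34 switched on is under 0.7 times the count with it off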); details: A549 miR-34 inducible, Hoechst nuclei count, 48 h
[12] = compounds altering HSF1 focus formation in cells – imaging, Selleck Cancer Library (AID 1347162; in the data active = plate-normalised HSF1 focus index below about 0.46); details: human cells, HSF1 nuclear foci imaging, at 10 µM; SSMD: measured here: HSF1 foci SSMD mean; cell count: measured here: cell number; plate-normalised HSF1 focus index: stronger effect = lower value
[13] = MELAS cybrid and Rieske KO viability enhancers – cell-based, MELAS cybrids, Rieske KO mouse fibroblasts, CellTiter-Glo, primary screen (AID 1508586;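 active = mean z-score across replicates of 1.96 or higher in either the MELAS or the Rieske mutant cell line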;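 also: z relative to plate mean and SD of compound and empty wells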); details: low glucose
[14] = at 0.0195 µM, OCI-C5x cells, with rucaparib 10 µM, 100% = cells with rucaparib alone
[15] = at 0.0195 µM, OCI-C5x cells, without rucaparib
[16] = at 0.0195 µM, OCI-P5x cells, with rucaparib 20 µM, 100% = cells with rucaparib alone
[17] = at 0.0195 µM, OCI-P5x cells, without rucaparib
[18] = at 0.0781 µM, OCI-C5x cells, with rucaparib 10 µM, 100% = cells with rucaparib alone
[19] = at 0.0781 µM, OCI-C5x cells, without rucaparib
[20] = at 0.0781 µM, OCI-P5x cells, with rucaparib 20 µM, 100% = cells with rucaparib alone
[21] = at 0.0781 µM, OCI-P5x cells, without rucaparib
[22] = at 0.313 µM, OCI-C5x cells, with rucaparib 10 µM, 100% = cells with rucaparib alone
[23] = at 0.313 µM, OCI-C5x cells, without rucaparib
[24] = at 0.313 µM, OCI-P5x cells, with rucaparib 20 µM, 100% = cells with rucaparib alone
[25] = at 0.313 µM, OCI-P5x cells, without rucaparib
[26] = at 1.25 µM, OCI-C5x cells, with rucaparib 10 µM, 100% = cells with rucaparib alone
[27] = at 1.25 µM, OCI-C5x cells, without rucaparib
[28] = at 1.25 µM, OCI-P5x cells, with rucaparib 20 µM, 100% = cells with rucaparib alone
[29] = at 1.25 µM, OCI-P5x cells, without rucaparib
[30] = at 5 µM, OCI-C5x cells, with rucaparib 10 µM, 100% = cells with rucaparib alone
[31] = at 5 µM, OCI-C5x cells, without rucaparib
[32] = at 5 µM, OCI-P5x cells, with rucaparib 20 µM, 100% = cells with rucaparib alone
[33] = at 5 µM, OCI-P5x cells, without rucaparib
[34] = stronger effect = lower value, cell number ratio, induced over uninduced
[35] = measured here: relative caspase fold change +Dox/-Dox
[36] = measured here: total cells with miR-34 induction, stronger effect = lower value
[37] = measured here: total cells without miR-34 induction
[38] = MELAS cybrid survival, CellTiter-Glo 48 h, stronger effect = higher value
[39] = Rieske KO mouse fibroblast survival, CellTiter-Glo 72 h
[40] = at 0.000305 µM, OCI-C5x cells, with rucaparib 10 µM, 100% = cells with rucaparib alone
[41] = at 0.000305 µM, OCI-C5x cells, without rucaparib
[42] = at 0.000305 µM, OCI-P5x cells, with rucaparib 20 µM, 100% = cells with rucaparib alone
[43] = at 0.000305 µM, OCI-P5x cells, without rucaparib
[44] = at 0.00122 µM, OCI-C5x cells, with rucaparib 10 µM, 100% = cells with rucaparib alone
[45] = at 0.00122 µM, OCI-C5x cells, without rucaparib
[46] = at 0.00122 µM, OCI-P5x cells, with rucaparib 20 µM, 100% = cells with rucaparib alone
[47] = at 0.00122 µM, OCI-P5x cells, without rucaparib
[48] = at 0.00488 µM, OCI-C5x cells, with rucaparib 10 µM, 100% = cells with rucaparib alone
[49] = at 0.00488 µM, OCI-C5x cells, without rucaparib
[50] = at 0.00488 µM, OCI-P5x cells, with rucaparib 20 µM, 100% = cells with rucaparib alone
[51] = at 0.00488 µM, OCI-P5x cells, without rucaparib

C=CC(=O)Nc1cccc(Oc2nc(Nc3ccc(N4CCN(C)CC4)cc3OC)ncc2Cl)c1
active: viability [1, 27] 45.1% | viability [1, 29] 94.6% | viability [1, 30] 91.6% | viability [1, 33] 67.9%
inactive: viability [1, 14] 115% | viability [1, 15] 112% | viability [1, 16] 108% | viability [1, 17] 118% | viability [1, 18] 119% | viability [1, 19] 116% | viability [1, 20] 115% | viability [1, 21] 115% | viability [1, 22] 115% | viability [1, 23] 120% | viability [1, 24] 119% | viability [1, 25] 118% | viability [1, 26] 106% | viability [1, 28] 108% | viability [1, 31] 115% | viability [1, 32] 104%

CC(C)(O)[C@H]1CC[C@@](C)([C@H]2[C@@H](O)C[C@@]3(C)[C@@H]4C[C@H](O[C@@H]5O[C@H](CO)[C@@H](O)[C@H](O)[C@H]5O)[C@H]5C(C)(C)[C@@H](O[C@@H]6OC[C@@H](O)[C@H](O)[C@H]6O)CC[C@@]56C[C@@]46CC[C@]23C)O1
inactive: outcome [2] | outcome [3] | outcome [4] | outcome [5] | outcome [6] | outcome [7] | outcome [8] | outcome [9] | outcome [10]

CC(=O)OC[C@@H]1O[C@@H](n2ccc(=O)[nH]c2=O)[C@H](OC(C)=O)[C@@H]1OC(C)=O
inactive: outcome [2] | outcome [3] | outcome [4] | outcome [5] | outcome [6] | outcome [7] | outcome [8] | outcome [9] | outcome [10]

O=C1NC(O)CCN1[C@@H]1O[C@H](CO)[C@@H](O)[C@H]1O (stereo partly drawn)
inactive: outcome [2] | outcome [3] | outcome [4] | outcome [5] | outcome [6] | outcome [7] | outcome [8] | outcome [9] | outcome [10]

COc1cc(=C2C=c3ccccc3=N2)[nH]/c1=C/c1[nH]c(C)cc1C
active: AC50 [2] 6.61 µM | AC50 [3] 14.8 µM | AC50 [4] 4.69 µM | AC50 [5] 5.9 µM | AC50 [6] 3.32 µM | AC50 [7] 2.09 µM | AC50 [8] 2.64 µM | AC50 [9] 5.9 µM | IC50 [10] 16.6 µM

Cn1cc(-c2ccc3nnc(Sc4ccc5ncccc5c4)n3n2)cn1
7210: cell count [11, 36]
8160: cell count [11, 37]
1.79: SSMD [12]
7530: cell count [12]
0.75: z-score [13, 39]
0.78: fold change [11, 35]
inactive: outcome [2] | outcome [3] | outcome [4] | outcome [5] | outcome [6] | outcome [7] | outcome [8] | outcome [9] | outcome [10] | fold change [11, 34] 0.884 | plate-normalised HSF1 focus index [12] 1.11 | z-score [13, 38] -0.396 | viability [1, 40] 127% | viability [1, 41] 127% | viability [1, 44] 135% | viability [1, 45] 125% | viability [1, 46] 111% | viability [1, 48] 132% | viability [1, 49] 125% | viability [1, 50] 112% | viability [1, 51] 102% | viability [1, 14] 126% | viability [1, 15] 122% | viability [1, 16] 110% | viability [1, 17] 103% | viability [1, 18] 120% | viability [1, 19] 124% | viability [1, 20] 103% | viability [1, 21] 110% | viability [1, 22] 126% | viability [1, 23] 123% | viability [1, 24] 107% | viability [1, 25] 106% | viability [1, 26] 131% | viability [1, 27] 124% | viability [1, 28] 105% | viability [1, 29] 104% | viability [1, 30] 157% | viability [1, 31] 114% | viability [1, 33] 100%
active: viability [1, 42] 97.6% | viability [1, 43] 94.3% | viability [1, 47] 98.6% | viability [1, 32] 91.5%

CC(C)[C@H](O)C(=O)N[C@@H](C)C(=O)N[C@@H]1C(=O)N(C)CCc2ccccc21
inactive: outcome [2] | outcome [3] | outcome [4] | outcome [5] | outcome [6] | outcome [7] | outcome [8] | outcome [9] | outcome [10]

O=C(NCCS(=O)(=O)c1ccc(C(F)(F)F)cn1)c1ccc(Cl)cc1
9120: cell count [11, 37]
0.351: fold change [11, 35]
0.00298: z-score [13, 39]
3.34: SSMD [12]
inactive: outcome [2] | outcome [3] | outcome [4] | outcome [5] | outcome [6] | outcome [7] | outcome [8] | outcome [9] | outcome [10] | fold change [11, 34] 0.87 | plate-normalised HSF1 focus index [12] 1.2 | z-score [13, 38] -0.369
7080: cell count [12]
7940: cell count [11, 36]

Cc1ccc(C(=O)Nc2ccc(CN3CCN(C)CC3)c(C(F)(F)F)c2)cc1C#Cc1cnc2cccnn12
active: AC50 [2] 0.59 µM | AC50 [3] 0.418 µM | AC50 [4] 6.62 µM | AC50 [5] 1.18 µM | AC50 [6] 0.661 µM | AC50 [7] 0.833 µM | AC50 [8] 8.33 µM | AC50 [9] 2.35 µM | IC50 [10] 2.95 µM | viability [1, 40] 94.7% | viability [1, 44] 98% | viability [1, 50] 97% | viability [1, 14] 95.2% | viability [1, 17] 89.9% | viability [1, 18] 94.7% | viability [1, 20] 88.1% | viability [1, 22] 93.2% | viability [1, 24] 44.4% | viability [1, 25] 77.9% | viability [1, 26] 58.9% | viability [1, 28] 24.3% | viability [1, 29] 28.1% | viability [1, 30] 2.01% | viability [1, 31] 3.5% | viability [1, 32] 8.21% | viability [1, 33] 6.01%
inactive: fold change [11, 34] 1.36 | plate-normalised HSF1 focus index [12] 1.09 | z-score [13, 38] 1.37 | viability [1, 41] 114% | viability [1, 42] 108% | viability [1, 43] 114% | viability [1, 45] 122% | viability [1, 46] 103% | viability [1, 47] 111% | viability [1, 48] 104% | viability [1, 49] 130% | viability [1, 51] 107% | viability [1, 15] 127% | viability [1, 16] 102% | viability [1, 19] 117% | viability [1, 21] 111% | viability [1, 23] 118% | viability [1, 27] 116%
-2.78: z-score [13, 39]
814: cell count [11, 36]
7680: cell count [12]
1.05: fold change [11, 35]
597: cell count [11, 37]
1.5: SSMD [12]
